The target of the first experiment is SRC. Briefly: pooled miR-30 sensor sort-seq; sequence = guide strand. To be noted: shRNA.
Regarding TTTCGTGGTCTCACTTTCTCGC, the sensor-assay potency score (higher = more potent) was determined as 0.127. Still for that read-out and setting: to TGAAGGACAGGTCTGTCTCCGT belongs -0.405; to TTGAAGGACAGGTCTGTCTCCG, 0.367.

Sequence TGAAACCACAGCATACAACTGC came in with a sensor-assay potency score (higher = more potent) of 0.358. TAGACTCATAGTCATAGAGGGC showed a sensor-assay potency score (higher = more potent) of -1.02. On the same count and under the same terms, the value for TGTGTTGTTGACAATCTGGAGC was -0.666; that for TCTCGCACGAGGAAGGTCCCTC was -0.579.

For another experiment, the target named is SREBF2. The description is as above. As to conditions: shRNA.
TCATGCAGGAACACCTTGCGGT: the sensor-assay potency score (higher = more potent) was 0.123. Sequence TAAAATGAGAGCGCACAGCTGC returned a sensor-assay potency score (higher = more potent) of -0.945. Still for that read-out and setting: to TAGCTTCGTCTTCAAAGCCTGC belongs -1.4; to ATTACTGACAAATTGCAGCATC, -0.795. Still for that read-out and setting: to TTGATTACTGACAAATTGCAGC belongs -0.488. Same read-out and setting: the value for TTAGCTTCGTCTTCAAAGCCTG was -0.243. In turn, TCGAATGACAGGACACTGCGGC yielded a sensor-assay potency score (higher = more potent) of -0.313.

TTCACAGCTCTCTTCTTCCTGG registered a sensor-assay potency score (higher = more potent) of 0.117. The same measure, in the same setting: the value for TTTGATGTAATCAATGGCCTTC was 0.209.

In turn, TTAACAATCATCTGCTGGCAGT yielded a sensor-assay potency score (higher = more potent) of -1.13. Still for that read-out and setting: to TTTATGATTGACCTGCTGCAAG belongs -1.02.

The next experiment deals with SRPK1. Described as above. To be noted: shRNA.
As to TTCGCTTCTCTAGTAATTCTGC, the sensor-assay potency score (higher = more potent) was 0.131. On the same count and under the same terms, the value for TAGTTGAACAACCATTTCTCTA was -1.08; that for TTTGATGATCCACTTGAGCAGA was -0.465; that for TATGTGTTCCATTAACTCCTGA was -0.508. On the same count and under the same terms, the value for TATTCTTTGACATTTTGTCAGC was -0.83; that for TTCCATAAGCGTTTGATCCTGG was 0.385. On the same count and under the same terms, the value for TAACTTTCGGATCACATGGTAT was -1.15; that for TAGCATTATGTAGATCCTCTTT was -0.224.

On to TTATAGGTGTACAAGAGTCTGT, for which the sensor-assay potency score (higher = more potent) was -0.536. Still for that read-out and setting: the value for TACAATAATCATTAGGATCTTC was -0.347. Same read-out and setting: to ATCTAGTAGTTGAACAACCATT belongs -1.39; to TTTAAAGTCATCTAGTAGTTGA, -0.439.

For the next experiment, the target named is SRSF11. The experiment is described as above. To be noted: shRNA.
Consider TAGAACGTGATCTTGATCTTGA, for which the sensor-assay potency score (higher = more potent) came to 0.589. Sequence TATCTGGTTCTATAGCAGCAGA yielded a sensor-assay potency score (higher = more potent) of -1.33. TACATCTTTATCACTCTCTGAT: the sensor-assay potency score (higher = more potent) came out at 0.584.

TAAGCTTCAGCAACTGATCTGC came in with a sensor-assay potency score (higher = more potent) of 0.509.

Turning to TCTTCTTGCTTGTTGATCGTTC, the sensor-assay potency score (higher = more potent) turned out to be 0.0447.

In turn, TTAGGGACTGTGCTTCTCGTAC showed a sensor-assay potency score (higher = more potent) of -0.978.

TTGCACTTCTAGAACGTCTGGC: the sensor-assay potency score (higher = more potent) was found to be 0.928. As to TTCCTCTTCATCATAATCCCGT, the sensor-assay potency score (higher = more potent) was 0.0321. Still for that read-out and setting: the value for TTTGTCTTTATCTTTCTTCTTC was 0.407; that for TTGATCTTGAATGCCTTCTTTT was -0.673.
Also: reference of the scale not given here.
